# Several values for one entry are separate records, joined by “and”; a condition that tells them apart may be missing. Equal entries are not always repeated. Structures can show the parent of a compound that is named as a salt. The campaign covered roughly 5,800 compounds. About 620 (11%) showed activity. This excerpt belongs to a sample that is enriched for actives. Values without a mark were called inactive.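 The calls were made as follows: active = score above a cut-off or among the top three wells of a plate; in these data no inactive exceeds 0.85.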
# Test system: primary human hepatic stellate cells (donor 1)
# Test: scaled lipid accumulation score (0 = DMSO-like, 1 = nortriptyline-like); higher = stronger HSC inactivation (lipid re-accumulation), active = hit call of the paper
# Conditions: 48 h
# [1] = library stock concentration: 1 mM
# [2] = library stock concentration: 10 mM
# [3] = library stock concentration: 80 uM
# [4] = library stock concentration: 400 uM
# [5] = library stock concentration: 2 mM
# [6] = library stock concentration: 3.33 mM
# [7] = library stock concentration: 6.9 mM
smiles,measurement,setting,value
CCCCC/C=C\C/C=C\C/C=C\C/C=C\CCCC(=O)N[C@@H](C)CO [S-1 Methanandamide],scaled lipid accumulation score,[1],≤ 0
CN1C2CC(=O)CC1C(O)C2 (stereo unspecified) [6-Hydroxytropinone],scaled lipid accumulation score,,≤ 0
CN1[C@@H](C[C@@H](O)c2ccccc2)CCC[C@H]1C[C@H](O)c1ccccc1 [Lobelanidine hydrochloride],scaled lipid accumulation score,,0.194
O=C(O)C1=CCCN(CCOC(c2ccc(C(F)(F)F)cc2)c2ccc(C(F)(F)F)cc2)C1 [CI 966 hydrochloride],scaled lipid accumulation score,[2],≤ -0.006
CC1=C(O)C(=O)C=C2C1=CC=C1[C@@]2(C)CC[C@@]2(C)[C@@H]3C[C@](C)(C(=O)O)CC[C@]3(C)CC[C@]12C [Celastrol] [listing 1 of 2 here],scaled lipid accumulation score,[1],1.34 (active)
CC1=C(O)C(=O)C=C2C1=CC=C1[C@@]2(C)CC[C@@]2(C)[C@@H]3C[C@](C)(C(=O)O)CC[C@]3(C)CC[C@]12C [Celastrol] [listing 2 of 2 here],scaled lipid accumulation score,[3],0.019
same,scaled lipid accumulation score,[4],0.093
same,scaled lipid accumulation score,[2],0.392
O=C1C=C2C(C(C)=C1O)=CC=C3[C@]2(CCC4([C@@H]5C[C@@](CC[C@@]5(CC[C@]34C)C)([C@@](O)=O)C)C)C (stereo partly specified) [Celastrol],scaled lipid accumulation score,[5],1.14 (active)
same,scaled lipid accumulation score,[2],1.14 (active)
CN1CCN(C(=O)O[C@H]2c3nccnc3C(=O)N2c2ccc(Cl)cn2)CC1 [Eszopiclone],scaled lipid accumulation score,[2],≤ 0
CN1CCN(C(=O)O[C@H]2c3nccnc3C(=O)N2c2ccc(Cl)cn2)CC1,scaled lipid accumulation score,[2],0.134
C#CCN[C@H](C)Cc1ccccc1 [R-(-)-Desmethyldeprenyl hydrochloride],scaled lipid accumulation score,[2],≤ 0
CC[C@@H]1C=CC=CC[C@H](C)[C@@H](O)[C@@H](C)C(=O)[C@H](C)[C@@H](O)[C@H](C)C(=O)[C@H](C)[C@@H](O)[C@H](C)C=CC(=O)O[C@H]2[C@@H](C)[C@@H](CC1)O[C@@]1(CC[C@@H](C)[C@@H](C[C@H](C)O)O1)[C@@H]2C,scaled lipid accumulation score,[2],≤ 0
CN1[C@@H]2CC[C@H]1C[C@@H](OC(=O)C(CO)c1ccccc1)C2 (stereo partly specified) [Atropine],scaled lipid accumulation score,[6],≤ 0
same,scaled lipid accumulation score,[2],≤ 0
CN1[C@@H]2CC[C@H]1C[C@@H](OC(=O)C(CO)c1ccccc1)C2 (stereo partly specified) [Atropine sulfate monohydrate],scaled lipid accumulation score,,0.118
CCC(Oc1ccc(Cl)cc1)C(=O)OC1CC2CCC(C1)N2C.O=C(O)/C=C\C(=O)O (stereo unspecified) [SM-21 maleate],scaled lipid accumulation score,[2],0.886 (active)
CC(C(=O)OC1CC2CCC(C1)N2C)c1ccc(Br)cc1.O=C(O)/C=C\C(=O)O (stereo unspecified) [PG-9 maleate],scaled lipid accumulation score,[2],0.958 (active)
CN1[C@@H]2CC[C@H]1CC(OC(=O)N1Cc3ccccc3NC1=O)C2 (stereo partly specified) [DAU 5884 hydrochloride],scaled lipid accumulation score,[2],≤ -0.001
CN1[C@@H]2CC[C@H]1C[C@@H](OC(=O)[C@H](CO)c1ccccc1)C2 [Hyoscyamine],scaled lipid accumulation score,[6],≤ 0
same,scaled lipid accumulation score,[7],≤ -0.001
same,scaled lipid accumulation score,[2],≤ 0 and 0.017
CN1[C@@H]2CC[C@H]1C[C@@H](OC(=O)[C@H](CO)c1ccccc1)C2 [L-Hyoscyamine],scaled lipid accumulation score,[2],≤ -0.07
COc1ccc(C(=O)OC2C[C@H]3CC[C@@H](C2)N3C)cc1OC (stereo partly specified) [Convolamine hydrochloride],scaled lipid accumulation score,,0.027
CN1[C@@H]2CC[C@H]1C[C@@H](OC(=O)C(CO)c1ccccc1)C2 (stereo partly specified),scaled lipid accumulation score,[2],≤ 0
CN1[C@@H]2CC[C@H]1C[C@@H](OC(=O)C(CO)c1ccccc1)C2 (stereo partly specified) [Atropine sulfate],scaled lipid accumulation score,library stock concentration: 5.2 mM,0.019
same,scaled lipid accumulation score,[7],0.018
same,scaled lipid accumulation score,[2],0.196 and ≤ 0
CN1[C@@H]2CC[C@H]1C[C@@H](OC(=O)[C@H](CO)c1ccccc1)C2 [Hyoscyamine (L)],scaled lipid accumulation score,,≤ 0
CNCC(O)c1ccc(O)c(OC)c1 (stereo not drawn) [Metanephrine hydrochloride DL],scaled lipid accumulation score,,0.001
"CCCCCC1OC1C/C=C\CCCCCCCC(=O)O (stereo unspecified) [Leukotoxin B (12,13-EODE)]",scaled lipid accumulation score,library stock concentration: 100 uM,≤ -0.021
CCCCCC[C@H]1C(=O)O[C@H](C)[C@H](NC(=O)c2cccc(NC=O)c2O)C(=O)O[C@@H](C)[C@@H]1OC(=O)CC(C)C [Antimycin A],scaled lipid accumulation score,,0.274
"CCCCC/C=C\C/C=C\C/C=C\C/C=C\CCCC(=O)N(C)C [Arachidonoyl-N,N-dimethyl amide]",scaled lipid accumulation score,[1],0.01
CC(N)C(O)c1ccccc1 (stereo unspecified) [Phenylpropanolamine],scaled lipid accumulation score,library stock concentration: 13.2 mM,≤ 0
CC(N)C(O)c1ccccc1 (stereo unspecified) [Phenylpropanolamine hydrochloride],scaled lipid accumulation score,,≤ 0
same,scaled lipid accumulation score,library stock concentration: 10.7 mM,≤ -0.001
C=C[C@H]1CN2CC[C@H]1C[C@H]2[C@H](OC(=O)OCC)c1ccnc2ccc(OC)cc12 [Quinine ethyl carbonate],scaled lipid accumulation score,library stock concentration: 5 mM,≤ -0.001
same,scaled lipid accumulation score,[2],0.318
CN1C[C@H](C(=O)N[C@]2(C)O[C@@]3(O)[C@@H]4CCCN4C(=O)[C@H](Cc4ccccc4)N3C2=O)C[C@@H]2c3cccc4[nH]cc(c34)C[C@H]21.CS(=O)(=O)O [Dihydroergotamine methanesulfonate],scaled lipid accumulation score,[2],1.06 (active)
CN1C[C@H](C(=O)N[C@]2(C)O[C@@]3(O)[C@@H]4CCCN4C(=O)[C@H](Cc4ccccc4)N3C2=O)C[C@@H]2c3cccc4[nH]cc(c34)C[C@H]21 [Dihydroergotamine mesylate],scaled lipid accumulation score,library stock concentration: 2.9 mM,≤ 0
same,scaled lipid accumulation score,[2],0.16 and 0.216
CN1C[C@H](C(=O)N[C@]2(C)O[C@@]3(O)[C@@H]4CCCN4C(=O)[C@H](Cc4ccccc4)N3C2=O)C[C@@H]2c3cccc4[nH]cc(c34)C[C@H]21 [Dihydroergotamine tartrate],scaled lipid accumulation score,,0.119
CC(C)[C@@]1(NC(=O)[C@@H]2C[C@@H]3c4cccc5[nH]cc(c45)C[C@H]3N(C)C2)O[C@@]2(O)[C@@H]3CCCN3C(=O)[C@H](Cc3ccccc3)N2C1=O [Dihydroergocristine mesylate],scaled lipid accumulation score,,0.232
same,scaled lipid accumulation score,[2],0.54
FC(F)(F)c1cccc(C2=CCN(CCc3ccc4ccccc4c3)CC2)c1 [Xaliproden hydrochloride],scaled lipid accumulation score,[2],0.229
CC(N)Cc1cnc[nH]1 (stereo unspecified),scaled lipid accumulation score,[2],0.028
CN1CC[C@]23CCCC[C@H]2[C@H]1Cc1ccc(O)cc13,scaled lipid accumulation score,library stock concentration: 9.9 mM,≤ 0
CC(=O)O[C@H]1C[C@@H]2CC[C@@H]3[C@H](CCC4(C)[C@H]3C[C@H]([N+]3(C)CCCCC3)[C@@H]4OC(C)=O)C2(C)C[C@@H]1[N+]1(C)CCCCC1 (stereo partly specified) [Pancuronium Br],scaled lipid accumulation score,library stock concentration: 3.5 mM,≤ -0.006
Cc1[nH]nc2ccc(-c3cncc(OC[C@@H](N)Cc4c[nH]c5ccccc45)c3)cc12,scaled lipid accumulation score,[3],0.308
same,scaled lipid accumulation score,[5],0.593
same,scaled lipid accumulation score,[2],0.427
Cc1n[nH]c2ccc(-c3cncc(OC[C@@H](N)Cc4c[nH]c5ccccc45)c3)cc12,scaled lipid accumulation score,[4],1 (active)
CNC(Cc1c[nH]c2ccccc12)C(=O)O (stereo unspecified) [Abrine (l)],scaled lipid accumulation score,[2],≤ 0
C[N+]1(C)C2CCC1CC(OC(=O)c1c[nH]c3ccccc13)C2 (stereo unspecified) [3-Tropanylindole-3-carboxylate methiodide],scaled lipid accumulation score,[2],≤ 0
c1ccc2c(c1)Sc1ccccc1N2CC1CN2CCC1CC2 (stereo unspecified),scaled lipid accumulation score,[2],1.03 (active)
Cn1cc(C(=O)C(=O)N[C@H]2CN3CCC2CC3)c2ccccc21,scaled lipid accumulation score,[2],0.403
O=C(N[C@H]1CN2CCC1CC2)c1ccc(Cl)cc1,scaled lipid accumulation score,[2],≤ -0.001 and 0.156
COc1cc2c(cc1OC)[C@@]13CCN4CC5=CCO[C@H]6CC(=O)N2[C@H]1[C@H]6[C@H]5C[C@H]43 [Brucine],scaled lipid accumulation score,library stock concentration: 5.1 mM,≤ 0
same,scaled lipid accumulation score,[2],≤ 0
O=c1c2ccccc2[se]n1-c1ccccc1 [Ebselen] [listing 1 of 3 here],scaled lipid accumulation score,library stock concentration: 18.2 mM,0.952 (active)
O=c1c2ccccc2[se]n1-c1ccccc1,scaled lipid accumulation score,[2],1.07 (active)
O=c1c2ccccc2[se]n1-c1ccccc1 [Ebselen] [listing 2 of 3 here],scaled lipid accumulation score,,0.867 (active)
O=c1c2ccccc2[se]n1-c1ccccc1 [Ebselen] [listing 3 of 3 here],scaled lipid accumulation score,[1],≤ 0
CNC1=Nc2ccc(Cl)cc2C(c2ccccc2)=[N+]([O-])C1,scaled lipid accumulation score,[2],0.036
CCCCC/C=C\C/C=C\C/C=C\C/C=C\CCCCOC(CO)CO [2-Arachidonyl Glycerol ether],scaled lipid accumulation score,[1],≤ 0
COc1ccc2cc(C(C#N)OC(=O)OCC3OC3c3ccccc3)ccc2c1 (stereo unspecified) [Epoxy Fluor 7],scaled lipid accumulation score,[1],0.009
Cc1cc2c(C(C)C)c(O)c(O)c(C=O)c2c(O)c1-c1c(C)cc2c(C(C)C)c(O)c(O)c(C=O)c2c1O [listing 1 of 2 here],scaled lipid accumulation score,[6],≤ 0
same,scaled lipid accumulation score,[2],0.142
Cc1cc2c(C(C)C)c(O)c(O)c(C=O)c2c(O)c1-c1c(C)cc2c(C(C)C)c(O)c(O)c(C=O)c2c1O [listing 2 of 2 here],scaled lipid accumulation score,[2],0.999 (active)
Cc1cc2c(C(C)C)c(O)c(O)c(C=O)c2c(O)c1-c1c(C)cc2c(C(C)C)c(O)c(O)c(C=O)c2c1O [Gossypol],scaled lipid accumulation score,,≤ 0
same,scaled lipid accumulation score,[6],0.016
same,scaled lipid accumulation score,[2],0.824 and 0.57
CC(N)Cc1ccc(O)cc1 (stereo unspecified) [Hydroxyamphetamine hydrobromide],scaled lipid accumulation score,[2],≤ 0
CC(C)=CCC[C@]1(C)C=Cc2c(O)c3c(c(CC=C(C)C)c2O1)O[C@]12C(=C[C@@H]4C[C@H]1C(C)(C)O[C@@]2(C/C=C(/C)C(=O)O)C4=O)C3=O [Gambogic acid],scaled lipid accumulation score,[2],0.672
CCCCCCC(C)(C)c1cc(OC)c2c(c1)OC(C)(C)[C@@H]1CC=C(C)C[C@@H]21,scaled lipid accumulation score,[1],≤ 0
